A number with no mark means an inactive call. Active and inactive are the calls of the source. Unless noted, no stated cut-off is given here; in the data, active means inhibition above about 28%; inactive means the rest.

Assay [1] in a line: StAR promoter reporter inhibitors, counter-screen for LRH-1 inverse agonist project, cell-based, luminescence, high throughput (AID 651611). The settings on record: StAR promoter luciferase reporter counterscreen, at 3.6 µM, active compounds read high. For orientation: A counterscreen serves to expose hits that act by an unwanted route or on another target.
Assay [2] addresses Nuclear receptor subfamily 5 group A member 2 (Homo sapiens) (UniProt O00482). The assay is described as follows: NR5A2 activity suppression in reporter cells – cell-based, luminescence, confirmation (AID 651613; in the data active means inhibition above about 42%;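 further: HEK293T cells co-transfected with LRH-1 and StAR promoter luciferase reporter; 0% = vehicle wells and 100% = parental cells lacking receptor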). The settings on record: cell-based LRH-1 luciferase reporter, inverse agonism; at 3.6 µM; active compounds read high.
The target of assay [3] is Steroidogenic factor 1 (Homo sapiens) (UniProt Q13285). The assay is described as follows: inverse agonism at SF1 nuclear receptor – cell-based, luminescence, high throughput, counter-screen for LRH-1 inverse agonist project (AID 651614; in the data active means inhibition above about 44%;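 further: cells cotransfected with StAR promoter reporter and SF1 expression vector; 0% = vehicle on cells with receptor and 100% = vehicle on cells lacking receptor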). The settings on record: cell-based SF1 luciferase reporter, at 3.6 µM, active compounds read high.
Steroidogenic factor 1 (Homo sapiens), sequence (Q13285 whole entry, looked up, the tested form may be a part): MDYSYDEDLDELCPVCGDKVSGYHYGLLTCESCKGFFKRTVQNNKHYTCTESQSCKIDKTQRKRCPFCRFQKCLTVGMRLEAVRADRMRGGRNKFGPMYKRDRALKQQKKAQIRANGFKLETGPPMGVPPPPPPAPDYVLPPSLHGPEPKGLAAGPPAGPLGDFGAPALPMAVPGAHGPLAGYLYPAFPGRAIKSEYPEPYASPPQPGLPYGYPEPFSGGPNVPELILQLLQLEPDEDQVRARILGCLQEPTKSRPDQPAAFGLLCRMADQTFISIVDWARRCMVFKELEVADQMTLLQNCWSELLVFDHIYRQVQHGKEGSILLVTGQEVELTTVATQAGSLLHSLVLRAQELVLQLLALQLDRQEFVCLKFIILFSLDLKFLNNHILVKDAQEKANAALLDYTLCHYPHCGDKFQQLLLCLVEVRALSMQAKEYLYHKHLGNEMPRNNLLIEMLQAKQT
Assay [4] is described as follows: compounds suppressing VP16-driven luciferase signal – cell-based, luminescence, high throughput, counter-screen for LRH-1 inverse agonist project (AID 651615; in the data active means inhibition above about 33%). The settings on record: Gal4-VP16 luciferase reporter cells, at 3.6 µM, active compounds read high.

Nuclear receptor subfamily 5 group A member 2 (Homo sapiens), sequence (O00482 whole entry, looked up): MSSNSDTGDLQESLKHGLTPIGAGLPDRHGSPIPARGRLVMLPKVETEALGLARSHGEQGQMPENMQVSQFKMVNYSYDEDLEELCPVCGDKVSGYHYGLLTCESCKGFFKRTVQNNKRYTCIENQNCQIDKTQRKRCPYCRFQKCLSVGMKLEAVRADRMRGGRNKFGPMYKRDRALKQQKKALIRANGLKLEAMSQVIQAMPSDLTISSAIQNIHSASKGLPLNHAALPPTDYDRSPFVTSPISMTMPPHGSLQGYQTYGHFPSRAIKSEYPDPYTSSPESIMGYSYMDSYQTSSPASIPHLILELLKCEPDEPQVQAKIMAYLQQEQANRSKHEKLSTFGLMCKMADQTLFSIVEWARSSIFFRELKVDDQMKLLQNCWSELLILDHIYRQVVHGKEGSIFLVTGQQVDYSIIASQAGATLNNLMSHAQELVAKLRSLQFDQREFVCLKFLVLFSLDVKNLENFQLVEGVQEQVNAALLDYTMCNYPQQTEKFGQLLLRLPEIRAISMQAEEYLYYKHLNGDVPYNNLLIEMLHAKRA

As to `CC(=O)N1CCN(c2ccc(Oc3ccc([N+](=O)[O-])c(C(F)(F)F)c3)cc2)CC1`, the inhibition (in general, the change of the read-out against control, counted positive when it falls) in assay [1] was 30.3% (active); in assay [2], 68.3% (active); in assay [3] it was 72.9% (active); in assay [4], 57.5% (active).

Regarding `CC1(C(=O)NCc2ccco2)Cc2c(-c3ccccc3)ccnc2O1` (stereo unspecified), the inhibition was 42% (active) in assay [1], 36.3% in assay [2], 59% (active) in assay [3] and 26.6% in assay [4].

In the case of `CCOc1ccc(C(=O)c2cc([N+](=O)[O-])ccc2Cl)cc1`, the inhibition in assay [1] was 12.6%; in assay [2] it was 42.3% (active); in assay [3], 39.5%; in assay [4], -1.79%.

`Cc1nn(CC(=O)Nc2ccc(N3CCOCC3)cc2)c(C)c1Cl`: the inhibition in assay [1] was -2.18%; in assay [2] it was 44.3% (active); in assay [3], 29.8%; in assay [4], -1.64%.

As for `CC(=O)c1ccc(NC(=O)CSc2nc3[nH]ncc3c(=O)[nH]2)cc1`, the inhibition in assay [1] was -0.97%; in assay [2] it was 61.5% (active); in assay [3], 50.8% (active); in assay [4], -6.29%.

As to `CC(NC(=O)c1ccc([N+](=O)[O-])o1)C1CC2CCC1C2` (stereo unspecified), the inhibition is 3.5% in assay [1], 49.1% (active) in assay [2], 44.2% (active) in assay [3] and 10.8% in assay [4].

Take `CCNc1cc(N2CCCC2)ccc1[N+](=O)[O-]`: the inhibition in assay [1] is 10.6%; in assay [2], 40.2%; in assay [3] it was 44% (active); in assay [4], -8.79%.

Take `CCN(CC)c1ccc(NC(=O)CSc2nnc(N)s2)cc1C`: the inhibition is -2.14% in assay [1], 57.1% (active) in assay [2], 51.4% (active) in assay [3] and -4.26% in assay [4].

On to `Cc1ccc(S(=O)(=O)NCc2ccncc2)c(C)c1C`, for which the inhibition in assay [1] was 17.9%; in assay [2], 56.9% (active); in assay [3] it was 59.5% (active); in assay [4], 53.4% (active).
